Rows were chosen to be rich in hits. Some 31% of all compounds tested hit in one or more screens of this group.
CYP2C9 inhib: inhibitors of human CYP2C9; CYP2C9 Supersomes, luciferin-H conversion, luminescence; 96,000 compounds, 20% hits; inhibition, % at 5 µM; P11712; AID 777;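 active = blocking of liver enzyme CYP2C9 beyond about 50% at 5 µM, limit read from the data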
CYP2C19 inh: inhibitors of human CYP2C19. P33261. CYP2C19 Supersomes, luciferin-H EGE luminescence, 30 min. inhibition, % at 5 µM. 96,000 compounds, 21% hits. AID 778;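 active = CYP2C19 inhibition above a set limit at 5 µM in the primary screen, cut at about 50% in these data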;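 also: plate controls were negative control wells for no effect and 2.5 mM tranylcypromine positive control for full effect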
Target sequence (P33261 whole entry, looked up): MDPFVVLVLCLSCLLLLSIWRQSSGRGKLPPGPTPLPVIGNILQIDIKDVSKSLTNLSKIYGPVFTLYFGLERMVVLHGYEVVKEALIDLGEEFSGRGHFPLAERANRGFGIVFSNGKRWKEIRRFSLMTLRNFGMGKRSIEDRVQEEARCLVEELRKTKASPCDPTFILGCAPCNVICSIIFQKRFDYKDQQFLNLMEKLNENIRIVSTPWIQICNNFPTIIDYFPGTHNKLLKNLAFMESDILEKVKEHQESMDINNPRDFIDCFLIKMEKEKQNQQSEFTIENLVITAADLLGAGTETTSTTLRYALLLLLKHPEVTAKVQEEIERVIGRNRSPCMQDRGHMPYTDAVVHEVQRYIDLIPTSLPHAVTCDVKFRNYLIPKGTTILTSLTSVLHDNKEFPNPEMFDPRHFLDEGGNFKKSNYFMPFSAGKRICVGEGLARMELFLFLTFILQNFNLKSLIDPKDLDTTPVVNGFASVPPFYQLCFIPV
CYP2C19 act: increases human CYP2C19 enzyme activity | AID 1025 | P33261 | recombinant CYP2C19, luciferin-H EGE luminescence; stronger effect = higher value; 0 = fully inhibited enzyme, 1 = untreated enzyme | 96,000 tested, under 10 active | activation factor at 5 µM;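 active = activation factor of at least 2 at 5 µM in the primary screen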;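 also: 0 = wells with 2.5 mM tranylcypromine and 1 = vehicle-only wells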
CYP2C9 act: CYP2C9 (human) activation | P11712 | recombinant CYP2C9, luciferin-H conversion, luminescence; stronger effect = higher value; factor 1 = untreated enzyme, 0 = blocked | activation factor at 5 µM | 96,000 compounds, 1.4% hits | AID 1024;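 active = activation factor of 2 or more for CYP2C9 at a 5 µM dose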;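 also: 0 = sulfaphenazole-blocked wells and 1 = vehicle-only wells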
* marks the source's active call; other numbers are inactive results.

What do the screens show for `CCC(C)NS(=O)(=O)c1ccc(S(=O)(=O)N(CC(=O)Nc2ccccc2)CC2CCCO2)cc1` (stereo unspecified)?
CYP2C9 inhib: 92.2*; CYP2C19 inh: 41.4; CYP2C19 act: 0.6; CYP2C9 act: 0.1

Results for CN(C)CC(C)(C)CNC(=O)c1cc(=O)c2ccccc2o1 ?
CYP2C9 inhib: -12.3; CYP2C19 inh: -4.2; CYP2C19 act: 1; CYP2C9 act: 1.1

Results for CS(=O)(=O)N(CC(=O)N1CCN(c2cccc(Cl)c2)CC1)c1cccc(F)c1 ?
CYP2C9 inhib: -0.9; CYP2C19 inh: -4.9; CYP2C19 act: 1; CYP2C9 act: 1

How did CCn1c(COc2ccccc2)nnc1SCC(=O)Nc1cc(C)ccc1OC do in these assays?
CYP2C9 inhib: -108.0; CYP2C19 inh: 46.2; CYP2C19 act: 0.5; CYP2C9 act: 2.1*

Results for CC1CCc2c(C(=O)N3CCN(S(=O)(=O)c4cccs4)CC3)csc2C1 (stereo unspecified) ?
CYP2C9 inhib: 77.1*; CYP2C19 inh: 77.7*; CYP2C19 act: 0.2; CYP2C9 act: 0.2

Results for COc1ccc(C(=O)Cn2nnc(-c3ccccc3NC(=O)c3ccco3)n2)cc1 ?
CYP2C9 inhib: 16.6; CYP2C19 inh: 9.9; CYP2C19 act: 0.9; CYP2C9 act: 0.8

How did Cc1ccc([N+](=O)[O-])cc1NC(=O)c1ccc(-c2ccccc2)cc1 do in these assays?
CYP2C9 inhib: -119.2; CYP2C19 inh: 2.2; CYP2C19 act: 1; CYP2C9 act: 2.2*

How did COc1cc(OC)cc(-c2nnc(SCc3c(F)cccc3Cl)o2)c1 do in these assays?
CYP2C9 inhib: 63.3*; CYP2C19 inh: 47.1; CYP2C19 act: 0.5; CYP2C9 act: 0.4

What do the screens show for `O=C(Nc1ccc(Cl)cc1)NC1CCCc2ccccc21` (stereo unspecified)?
CYP2C9 inhib: 10.1; CYP2C19 inh: 32.3; CYP2C19 act: 0.7; CYP2C9 act: 0.9

How did COc1cc(C)nc(Oc2ccc(=O)n(C)n2)n1 do in these assays?
CYP2C9 inhib: 10.3; CYP2C19 inh: -5.4; CYP2C19 act: 1.1; CYP2C9 act: 0.9

What do the screens show for `O=C(NCc1ccco1)c1sc(=S)n2c1[nH]c(=O)c1ccccc12`?
CYP2C9 inhib: 98.8*; CYP2C19 inh: 29.2; CYP2C19 act: 0.7; CYP2C9 act: 0

Results for Cc1noc(C)c1S(=O)(=O)N1CCN(Cc2ccc3c(c2)OCO3)CC1 ?
CYP2C9 inhib: 15.4; CYP2C19 inh: 47.9; CYP2C19 act: 0.5; CYP2C9 act: 0.8

What do the screens show for `CC(=O)c1ccc(NS(=O)(=O)c2ccc(CC(C)C)cc2)cc1`?
CYP2C9 inhib: 85.9*; CYP2C19 inh: 66.8*; CYP2C19 act: 0.3; CYP2C9 act: 0.1

How did O=C1c2ccccc2C(=O)N1CCN1CCc2ccccc21 do in these assays?
CYP2C9 inhib: 17.8; CYP2C19 inh: 32.3; CYP2C19 act: 0.7; CYP2C9 act: 0.8

Results for Cc1nn(C(C)C(=O)O)c2ccccc12 (stereo unspecified) ?
CYP2C9 inhib: -7.2; CYP2C19 inh: 4.9; CYP2C19 act: 1; CYP2C9 act: 1.1

What do the screens show for `CCOc1ccc(OCC)c(NC(=O)CC2Oc3ccccc3NC2=O)c1` (stereo unspecified)?
CYP2C9 inhib: 14.3; CYP2C19 inh: 14.5; CYP2C19 act: 0.9; CYP2C9 act: 0.9

How did COC(=O)c1ccc(C(=O)OC)c(NC(=O)COC(=O)CC2CC3CCC2C3)c1 (stereo unspecified) do in these assays?
CYP2C9 inhib: 38.3; CYP2C19 inh: 31.1; CYP2C19 act: 0.7; CYP2C9 act: 0.6

How did C/C(=N\OC(=O)c1ccc(F)cc1)c1nccs1 do in these assays?
CYP2C9 inhib: 43.7; CYP2C19 inh: 9.7; CYP2C19 act: 0.9; CYP2C9 act: 0.6

Results for Cc1ccc(-c2csc3nnc(SCC(=O)Nc4cccc(C)n4)n23)cc1 ?
CYP2C9 inhib: 53.2*; CYP2C19 inh: 57.3*; CYP2C19 act: 0.4; CYP2C9 act: 0.5

Results for O=C(OCc1ccccc1Cl)c1ccc(-n2cnnc2)cc1 ?
CYP2C9 inhib: 90.5*; CYP2C19 inh: 97.7*; CYP2C19 act: 0; CYP2C9 act: 0.1

Results for O=C(ONC1=NCCCCC1)c1c(F)cccc1F ?
CYP2C9 inhib: -8.8; CYP2C19 inh: 90.9*; CYP2C19 act: 0.1; CYP2C9 act: 1.1

Results for CC1(C)NC(=O)N(CCCSc2ccc(Cl)cc2)C1=O ?
CYP2C9 inhib: 62.3*; CYP2C19 inh: 93.0*; CYP2C19 act: 0.1; CYP2C9 act: 0.4

How did Cc1cc(C)cc(N(CC(=O)NCc2ccc3c(c2)OCO3)C(=O)CCC(=O)Nc2ccccn2)c1 do in these assays?
CYP2C9 inhib: 49.3; CYP2C19 inh: 57.7*; CYP2C19 act: 0.4; CYP2C9 act: 0.5

What do the screens show for `CCc1ccccc1-n1c(SCC(=O)NC)nnc1-c1cccnc1`?
CYP2C9 inhib: -8.3; CYP2C19 inh: 7.7; CYP2C19 act: 0.9; CYP2C9 act: 1.1

How did Cc1cccc(N2CCN(C(=O)Cn3c(=O)[nH]c4ccsc4c3=O)CC2C)c1 (stereo unspecified) do in these assays?
CYP2C9 inhib: 37.4; CYP2C19 inh: 59.4*; CYP2C19 act: 0.4; CYP2C9 act: 0.6

What do the screens show for `O=C(NCCCn1ccnc1)c1cc(C2CC2)on1`?
CYP2C9 inhib: 58.9*; CYP2C19 inh: 85.1*; CYP2C19 act: 0.1; CYP2C9 act: 0.4

How did CC1CCN(c2cc(N3CCC(C)CC3)c([N+](=O)[O-])cc2/C=C(\C#N)c2nn(-c3ccccc3)c(N)c2C#N)CC1 do in these assays?
CYP2C9 inhib: 80.8*; CYP2C19 inh: 51.0*; CYP2C19 act: 0.5; CYP2C9 act: 0.2

Results for COc1ccc(C/C(=N\O)c2ccc(OC)cc2)cc1 ?
CYP2C9 inhib: 57.8*; CYP2C19 inh: 57.4*; CYP2C19 act: 0.4; CYP2C9 act: 0.4

Results for CCCc1nn(C)c2c1C(c1ccncc1)C(C#N)=C(N)O2 (stereo unspecified) ?
CYP2C9 inhib: 72.4*; CYP2C19 inh: 49.0; CYP2C19 act: 0.5; CYP2C9 act: 0.3

Results for O=C(c1cnn2c(C(F)F)cc(C3CC3)nc12)N1CCCC1 ?
CYP2C9 inhib: -25.2; CYP2C19 inh: 9.0; CYP2C19 act: 0.9; CYP2C9 act: 1.3

What do the screens show for `CCOc1ccc2nc(NC(=O)CSC3=NCCS3)sc2c1`?
CYP2C9 inhib: 25.1; CYP2C19 inh: 20.5; CYP2C19 act: 0.8; CYP2C9 act: 0.7

What do the screens show for `CC(C)(C)OC(=O)N1Cc2ccccc2C[C@H]1C(=O)O`?
CYP2C9 inhib: -4.6; CYP2C19 inh: -14.1; CYP2C19 act: 1.1; CYP2C9 act: 1

How did O=C(Nc1cc(C(F)(F)F)ccc1N1CCOCC1)c1ccc2ccccc2n1 do in these assays?
CYP2C9 inhib: 59.6*; CYP2C19 inh: 31.3; CYP2C19 act: 0.7; CYP2C9 act: 0.4

How did CCCCNC1C(CC)C(CCC)C(C#N)(C#N)C1(C#N)C#N (stereo unspecified) do in these assays?
CYP2C9 inhib: -3.2; CYP2C19 inh: 9.0; CYP2C19 act: 0.9; CYP2C9 act: 1

Results for CC(=O)NCCC(=O)Nc1ccc(C)c(F)c1 ?
CYP2C9 inhib: 9.8; CYP2C19 inh: 10.5; CYP2C19 act: 0.9; CYP2C9 act: 0.9

What do the screens show for `Cn1c(=O)c2c(nc(Cl)n2Cc2ccncc2)n(C)c1=O`?
CYP2C9 inhib: 6.3; CYP2C19 inh: 7.5; CYP2C19 act: 0.9; CYP2C9 act: 0.9

Bioassay records (PubChem BioAssay)
